# Results published in PubChem BioAssay AID488864 (Broad Institute, 2010).
# Potency and affinity values are given separately. Activity calls are given as the source filed them.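 Rule for the calls: active = ATP signal reduced by compound, with fitted active dose under ten times the top valid tested dose; inactive = the rest, compounds that increase ATP levels included.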
# Experiment: cellular ATP toxicity in rat beta cells – cell-based, CellTiter-Glo luminescence, INS-1E, dry powder, cytotoxicity control for beta-cell cytokine protection project, dose response (AID 488864)
# Details: INS-1E rat beta cells, 48 h, no cytokines; series mostly up to 26 µM; activity change, negative = ATP decrease: at the top concentration
row,SMILES,"activity change, negative = ATP decrease"
1,C[C@@H]1CN([C@@H](C)CO)C(=O)c2cccc(NC(=O)Nc3cccc4ccccc34)c2O[C@H]1CN(C)S(=O)(=O)c1ccc2c(n1)N(C)CCO2,11.8% (inactive)
2,COc1ccc(S(=O)(=O)N(C)C[C@@H]2Oc3c(cccc3N(C)C)C(=O)N([C@@H](C)CO)C[C@H]2C)cc1,5.31% [at 23.5 µM] (inactive)
3,C[C@@H]1CN([C@@H](C)CO)C(=O)c2cccc(NC(=O)Nc3ccc(F)cc3)c2O[C@H]1CN(C)S(=O)(=O)c1ccc(Cl)cc1,8.98% (inactive)
4,COc1ccc(S(=O)(=O)N(C)C[C@@H]2Oc3c(NC(=O)c4cccc5ccccc45)cccc3C(=O)N([C@@H](C)CO)C[C@H]2C)cc1,4.48% (inactive)
5,Cc1ccc(S(=O)(=O)N(C)C[C@@H]2Oc3c(NC(=O)Nc4cccc5ccccc45)cccc3C(=O)N([C@@H](C)CO)C[C@H]2C)cc1,5.11% (inactive)
6,C[C@@H]1CN([C@@H](C)CO)C(=O)c2cccc(NC(=O)Nc3cccc4ccccc34)c2O[C@H]1CN(C)C(=O)Nc1ccc(C(F)(F)F)cc1,-5.68% [at 23.5 µM] (inactive)
7,COc1ccc(S(=O)(=O)Nc2cccc3c2O[C@@H](CN(C)S(=O)(=O)c2ccc(OC)cc2)[C@H](C)CN([C@@H](C)CO)C3=O)cc1,0.616% (inactive)
8,C[C@@H]1CN([C@@H](C)CO)C(=O)c2cccc(NC(=O)Nc3cccc4ccccc34)c2O[C@H]1CN(C)S(=O)(=O)c1cn(C)cn1,2.81% (inactive)
9,Cc1ccc(S(=O)(=O)N(C)C[C@@H]2Oc3c(NC(=O)Nc4ccc(F)cc4)cccc3C(=O)N([C@@H](C)CO)C[C@H]2C)cc1,3.29% (inactive)
10,COc1ccc(S(=O)(=O)N(C)C[C@@H]2Oc3c(NC(=O)Nc4cccc5ccccc45)cccc3C(=O)N([C@H](C)CO)C[C@@H]2C)cc1,1.09% (inactive)
